Measurements published in PubChem BioAssay (EPA / NIEHS).
“And” between values parts separate entries of the source, which are not always exact repeats. Equal entries are not always repeated. More than one record can exist for a structure, and the calls need not agree. The source made the active and inactive calls. Rule for the calls: active = hit-call score of the fitted dose curve at least 0.9, where 1 is the maximum; inactive = score below 0.9.

Key:
[1] = BSK_CASM3C_Proliferation: Cell Proliferation Assessment in the BioMAP Diversity Plus: CASM3C Assay (AID 2283047); settings: primary human coronary artery smooth muscle cells;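 note: sulforhodamine B total protein stain as relative cell number at 560 nm; sub-confluent cells exposed 48 h before staining; fitted both ways against DMSO so gain or loss of cell number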
[2] = read-out: Monokine induced gamma interferon (MIG), CXCL9 (gene 4283); experiment: BSK_CASM3C_MIG: BioMAP Diversity Plus: CASM3C Assay for Monokine induced gamma interferon (MIG) Biomarker Activity (AID 2283048); settings: primary human coronary artery smooth muscle cells; actives raise or lower the signal;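 note: MIG protein level measured by ELISA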
[3] = read-out: serum amyloid A (SAA), SAA1 (gene 6288); experiment: BSK_CASM3C_SAA: BioMAP Diversity Plus: CASM3C Assay for serum amyloid A (SAA) Biomarker Activity (AID 2283049); settings: primary human coronary artery smooth muscle cells; actives raise or lower the signal
[4] = BSK_CASM3C_SRB: Viability Assessment in the BioMAP Diversity Plus: CASM3C Assay (AID 2283050); settings: primary human coronary artery smooth muscle cells;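 note: cells exposed to compound for 24 h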
[5] = read-out: Thrombomodulin, THBD (gene 7056); experiment: BSK_CASM3C_Thrombomodulin: BioMAP Diversity Plus: CASM3C Assay for Thrombomodulin Biomarker Activity (AID 2283051); settings: primary human coronary artery smooth muscle cells; actives raise or lower the signal;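 note: thrombomodulin protein level measured by ELISA 24 h after dosing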
[6] = read-out: Tissue Factor, F3 (gene 2152); experiment: BSK_CASM3C_TissueFactor: BioMAP Diversity Plus: CASM3C Assay for Tissue Factor Biomarker Activity (AID 2283052); settings: primary human coronary artery smooth muscle cells; actives raise or lower the signal;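 note: cell surface tissue factor protein level read by ELISA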
[7] = read-out: Interferon-gamma inducible Protein 10 (IP10), CXCL10 (gene 3627); experiment: BSK_hDFCGF_IP10: BioMAP Diversity Plus: hDFCGF Assay for Interferon-gamma inducible Protein 10 (IP10) Biomarker Activity (AID 2283053); settings: primary human foreskin fibroblasts; actives raise or lower the signal
Procedure, shortened: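 ELISA read-out of IP-10 (CXCL10) from primary human skin fibroblasts, 24 h after compound addition. Gain or loss of signal versus DMSO baseline, bidirectional curve fitting.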

[8] = read-out: Urokinase-type plasminogen activator receptor (uPAR), PLAUR (gene 5329); experiment: BSK_CASM3C_uPAR: BioMAP Diversity Plus: CASM3C Assay for Urokinase-type plasminogen activator receptor (uPAR) Biomarker Activity (AID 2283054); settings: primary human coronary artery smooth muscle cells; actives raise or lower the signal;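 note: cell-surface uPAR protein level quantified by ELISA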
[9] = read-out: Vascular cell adhesion molecule 1 (VCAM1), VCAM1 (gene 7412); experiment: BSK_CASM3C_VCAM1: BioMAP Diversity Plus: CASM3C Assay for Vascular cell adhesion molecule 1 (VCAM1) Biomarker Activity (AID 2283055); settings: primary human coronary artery smooth muscle cells; actives raise or lower the signal;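 note: VCAM-1 protein level quantified by ELISA on the cells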
[10] = read-out: Collagen III, COL3A1 (gene 1281); experiment: BSK_hDFCGF_CollagenIII: BioMAP Diversity Plus: hDFCGF Assay for Collagen III Biomarker Activity (AID 2283056); settings: primary human foreskin fibroblasts; actives raise or lower the signal
Procedure, shortened: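 Cells: human foreskin fibroblasts, primary. Dosing followed by 24 h incubation, then ELISA for collagen III. Both increases and decreases scored relative to DMSO.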

[11] = read-out: Epidermal growth factor receptor (EGFR), EGFR (gene 1956); experiment: BSK_hDFCGF_EGFR: BioMAP Diversity Plus: hDFCGF Assay for Epidermal growth factor receptor (EGFR) Biomarker Activity (AID 2283057); settings: primary human foreskin fibroblasts; actives raise or lower the signal
Procedure, shortened: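 ELISA readout of EGFR on human dermal fibroblasts (primary foreskin cells), 24 h post-dosing; bidirectional curve fit vs DMSO baseline, gain or loss of signal scored.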

[12] = read-out: Macrophage colony-stimulating factor (MCSF), CSF1 (gene 1435); experiment: BSK_hDFCGF_MCSF: BioMAP Diversity Plus: hDFCGF Assay for Macrophage colony-stimulating factor (MCSF) Biomarker Activity (AID 2283060); settings: primary human foreskin fibroblasts; actives raise or lower the signal
Procedure, shortened: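 M-CSF levels, determined by ELISA, are taken at 24 h after dosing human skin fibroblasts. Responses in either direction are fitted with DMSO serving as the baseline.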

[13] = BSK_hDFCGF_SRB: Viability Assessment in the BioMAP Diversity Plus: hDFCGF Assay (AID 2283061); settings: primary human foreskin fibroblasts;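 note: cells exposed to compound for 24 h before the read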
Procedure, shortened: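 Cells were dosed with test chemical, cultured 24 h, fixed with 10% TCA, then stained with 0.1% SRB and read at 560 nm. The fibroblasts were human foreskin primary cells, and DMSO served as baseline.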

[14] = read-out: TIMP metallopeptidase inhibitor 1 (TIMP1), TIMP1 (gene 7076); experiment: BSK_hDFCGF_TIMP1: BioMAP Diversity Plus: hDFCGF Assay for TIMP metallopeptidase inhibitor 1 (TIMP1) Biomarker Activity (AID 2283062); settings: primary human foreskin fibroblasts; actives raise or lower the signal
Procedure, shortened: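 Fibroblasts from human foreskin are treated with test chemical and harvested at 24 h. TIMP-1 is quantified by ELISA, and gain or loss of signal is scored against DMSO.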

[15] = read-out: Monokine induced gamma interferon (MIG), CXCL9 (gene 4283); experiment: BSK_hDFCGF_MIG: BioMAP Diversity Plus: hDFCGF Assay for Monokine induced gamma interferon (MIG) Biomarker Activity (AID 2283063); settings: primary human foreskin fibroblasts; actives raise or lower the signal
Procedure, shortened: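 MIG signal, determined by ELISA, reflects 24 h chemical exposure of human skin primary fibroblasts. DMSO serves as negative control and baseline.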

[16] = read-out: Matrix Metallopeptidase 1 (MMP1), MMP1 (gene 4312); experiment: BSK_hDFCGF_MMP1: BioMAP Diversity Plus: hDFCGF Assay for Matrix Metallopeptidase 1 (MMP1) Biomarker Activity (AID 2283064); settings: primary human foreskin fibroblasts; actives raise or lower the signal
Procedure, shortened: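 MMP1 levels quantified by ELISA 24 h after dosing human dermal fibroblast cultures, with parallel SRB total-protein staining for overt cytotoxicity. Data fitted in both directions against DMSO baseline.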

[17] = read-out: Vascular cell adhesion molecule 1 (VCAM1), VCAM1 (gene 7412); experiment: BSK_hDFCGF_VCAM1: BioMAP Diversity Plus: hDFCGF Assay for Vascular cell adhesion molecule 1 (VCAM1) Biomarker Activity (AID 2283065); settings: primary human foreskin fibroblasts; actives raise or lower the signal;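 for AC50: VCAM-1 protein level quantified by ELISA after 24 h chemical exposure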
Procedure, shortened: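 Cells are dosed, cultured for 24 h, then VCAM-1 is quantified by ELISA; signal increases and decreases are both fitted relative to DMSO.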

[18] = read-out: Plasminogen activator inhibitor-1 (PAI1), SERPINE1 (gene 5054); experiment: BSK_hDFCGF_PAI1: BioMAP Diversity Plus: hDFCGF Assay for Plasminogen activator inhibitor-1 (PAI1) Biomarker Activity (AID 2283066); settings: primary human foreskin fibroblasts; actives raise or lower the signal
Procedure, shortened: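 ELISA readout of PAI-1 from primary human skin fibroblast cultures, 24 h after compound addition. Gain or loss of signal was fitted bidirectionally against DMSO baseline.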

[19] = read-out: Intercellular Adhesion Molecule 1 (ICAM1), ICAM1 (gene 3383); experiment: BSK_KF3CT_ICAM1: BioMAP Diversity Plus: KF3CT Assay for Intercellular Adhesion Molecule 1 (ICAM1) Biomarker Activity (AID 2283067); settings: primary human keratinocytes with fibroblasts; actives raise or lower the signal
Procedure, shortened: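 Dose the keratinocyte/fibroblast co-culture, wait 24 h, measure ICAM-1 by ELISA, then fit increases or decreases against DMSO. Cytotoxicity is checked in parallel cultures by SRB total-protein staining.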

[20] = read-out: Interferon-gamma inducible Protein 10 (IP10), CXCL10 (gene 3627); experiment: BSK_KF3CT_IP10: BioMAP Diversity Plus: KF3CT Assay for Interferon-gamma inducible Protein 10 (IP10) Biomarker Activity (AID 2283068); settings: primary human keratinocytes with fibroblasts; actives raise or lower the signal
Procedure, shortened: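 ELISA read-out of IP-10 after 24 h chemical dosing of human skin primary co-culture (keratinocytes, foreskin fibroblasts). Gain or loss of signal relative to DMSO, bidirectional curve fit.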

Measured: AC50

COCc1c(C(C)C)nc(C(C)C)c(/C=C/[C@@H](O)C[C@@H](O)CC(=O)O)c1-c1ccc(F)cc1
active: [1] 0.056 µM | [5] 7.77 nM | [6] 0.00777 µM | [13] 0.32 µM
inactive: all other assays above

O=C(c1ccc(O)cc1)c1ccc(O)cc1O
active: [1] 15.7 µM and 10.5 µM | [9] 5.81 µM | [16] 6.99 µM and 20 µM | [17] 16.6 µM
inactive: [2] | [3] | [4] | [5] | [6] | [7] | [8] | [9] | [10] | [11] | [12] | [13] | [14] | [15] | [17] | [18] | [19] | [20]

C/C=C\C/C=C/CCCCCCCCOC(C)=O
active: [1] 26.4 µM | [2] 28.5 µM | [3] 32.3 µM | [4] 36.9 µM | [6] 6.46 µM | [7] 34.3 µM | [8] 32.7 µM | [9] 23.3 µM | [10] 20 µM | [12] 29.9 µM | [13] 31.7 µM | [14] 30.4 µM | [15] 28.3 µM | [16] 32.9 µM | [17] 24.6 µM | [18] 28.9 µM | [19] 24.6 µM | [20] 39.4 µM
inactive: [5] | [11]

O=C1CCCN1CCO
inactive: all assays above

c1ccc2c(c1)ccc1cc3c(ccc4ccccc43)cc12
inactive: [1] | [2] | [3] | [4] | [5] | [6] | [7] | [8] | [9] | [10] | [11] | [12] | [13] | [14] | [15] | [16] | [17] | [18] | [19] | [20]
active: [5] 96.2 nM | [17] 0.0192 µM

CCOC(=O)c1ccccc1C(=C1C=C(Br)C(=O)C(Br)=C1)c1cc(Br)c(O)c(Br)c1
inactive: [3] | [4] | [6] | [8] | [11] | [13]
active: [1] 20.3 µM and 22.1 µM | [2] 19.4 µM and 22.2 µM | [5] 15.8 µM and 20.4 µM | [7] 3.65 µM and 3.77 µM | [9] 19.4 µM and 23.1 µM | [10] 3.29 µM and 3.26 µM | [12] 5.09 µM and 3.85 µM | [14] 3.75 µM and 3.67 µM | [15] 3.85 µM and 3.76 µM | [16] 4.03 µM and 4.34 µM | [17] 4.49 µM and 3.7 µM | [18] 3.56 µM and 3.54 µM | [19] 5.2 µM and 5.41 µM | [20] 3.9 µM and 3.58 µM

CC(C)(c1cc(Br)c(OCCO)c(Br)c1)c1cc(Br)c(OCCO)c(Br)c1
inactive: [1] | [2] | [3] | [4] | [5] | [6] | [8] | [11] | [16]
active: [7] 23.3 µM | [9] 6.14 µM | [10] 4.6 µM | [12] 8.17 µM | [13] 16.2 µM | [14] 25.4 µM | [15] 13.1 µM | [17] 7.21 µM | [18] 16.2 µM | [19] 16.2 µM | [20] 9.81 µM

C=CC(=O)OCC(Br)CBr (centres undefined)
inactive: [3] | [11]
active: [1] 28.5 µM | [2] 28 µM | [4] 28.4 µM | [5] 32800 nM | [6] 29.1 µM | [7] 5.47 µM | [8] 28.9 µM | [9] 11.4 µM | [10] 5.82 µM | [12] 5.95 µM | [13] 9.67 µM | [14] 11.9 µM | [15] 6.57 µM | [16] 11.8 µM | [17] 1.65 µM | [18] 8.55 µM | [19] 25.2 µM | [20] 30 µM

c1ccc2c(c1)ccc1ncccc12
inactive: all assays above
